The results in this text go back to PubChem BioAssay (NCATS).

The nature of experiment [1]: qHTS of pediatric cancer cell lines to identify multiple opportunities for drug repurposing: Primary screen for Saos-2 cells (AID 1347097). Note: nearly all actives have a fitted effect of over 40% in size. Note: potency is the fitted concentration of half-maximal effect. Summed up: (§1)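 Viability was measured as metabolically active cells after 48 hours of treatment, read by CellTiter-Glo luminescence. Compounds were tested at multiple final concentrations, giving concentration-response curves.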
On the technique in general: qHTS replaces the single test concentration by a dilution series.

Experiment [2] in a line: qHTS of pediatric cancer cell lines to identify multiple opportunities for drug repurposing: Primary screen for SK-N-SH cells (AID 1347098). Note: nearly all actives have a fitted effect of over 65% in size. Note: potency is the fitted concentration of half-maximal effect. Summed up: (§2)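 Cells (500-1,000/well) rested 5 h, then received compounds for 48 h; metabolically active cells were measured by CellTiter-Glo luminescence. Final concentrations spanned up to 46 µM (MIPE, 11-point) or 0.59 nM-46 µM (NPC, 8-point) in primary screens, 11-point in follow-ups.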

A short description of experiment [3]: qHTS of pediatric cancer cell lines to identify multiple opportunities for drug repurposing: Primary screen for NB1643 cells (AID 1347099). Note: nearly all actives have a fitted effect of over 50% in size. Note: potency is the fitted concentration of half-maximal effect. In a few lines:
as §1

Experiment [4] in a line: qHTS of pediatric cancer cell lines to identify multiple opportunities for drug repurposing: Primary screen for LAN-5 cells (AID 1347100). Note: potency is the fitted concentration of half-maximal effect. Summed up:
(§3)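 Cells (500-1,000/well) in growth media were settled 5 h at 37 degrees C, then given compounds for 48 h. Viability was read as CellTiter-Glo luminescence. Primary runs used MIPE at 11 points (0.78 nM-46 µM) and NPC at 8 points (0.59 nM-46 µM); follow-ups used 11 points.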

Experiment [5] can be described thus: qHTS of pediatric cancer cell lines to identify multiple opportunities for drug repurposing: Primary screen for BT-12 cells (AID 1347101). Note: nearly all actives have a fitted effect of over 25% in size. Note: potency is the fitted concentration of half-maximal effect. In a few lines:
as §2

Experiment [6] in a line: qHTS of pediatric cancer cell lines to identify multiple opportunities for drug repurposing: Primary screen for Rh18 cells (AID 1347102). Note: nearly all actives have a fitted effect of over 65% in size. Note: potency is the fitted concentration of half-maximal effect. In a few lines:
as §3

Experiment [7] in a line: qHTS of pediatric cancer cell lines to identify multiple opportunities for drug repurposing: Primary screen for OHS-50 cells (AID 1347103). Note: nearly all actives have a fitted effect of over 40% in size. Note: potency is the fitted concentration of half-maximal effect. In a few lines: as §2
The nature of experiment [8]: qHTS of pediatric cancer cell lines to identify multiple opportunities for drug repurposing: Primary screen for RD cells (AID 1347104). Note: nearly all actives have a fitted effect of over 55% in size. Note: potency is the fitted concentration of half-maximal effect. In a few lines: as §1
Experiment [9] in a line: qHTS of pediatric cancer cell lines to identify multiple opportunities for drug repurposing: Primary screen for MG 63 (6-TG R) cells (AID 1347105). Note: nearly all actives have a fitted effect of over 50% in size. Note: potency is the fitted concentration of half-maximal effect. In a few lines: as §1
Experiment [10] is described as follows: qHTS of pediatric cancer cell lines to identify multiple opportunities for drug repurposing: Primary screen for control Hh wild type fibroblast cells (AID 1347106).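 Note: series mostly up to about 46 µM; a drop in luminescence marks cytotoxicity and a rise apparent proliferation; nearly all actives have a fitted effect of over 55% in size.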 Summed up:
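Viability after 48 h compound treatment at 37C, 500-1,000 cells/well, read as ATP luminescence with CellTiter-Glo. Primary screens used 11-point (MIPE, 0.78 nM-46 µM) or 8-point (NPC, 0.59 nM-46 µM) final concentrations; follow-up screens used 11-point dilutions.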

Inconclusive results are not listed. The source made the active and inactive calls. Calls come from the whole dose curve; as a rule, active = well fitted curve in the direction sought with a large enough effect; inconclusive = small, poorly fitted or top-dose-only effect, or another doubt; inactive = no such curve, though single readings can be large; an effect the other way counts as inactive or inconclusive.

For `C[C@]12CCC3=C4CCC(=O)C=C4CC[C@@H]3[C@H]1CC[C@@]2(O)CC#N`, the Potency entry in experiment [1], in experiment [2], in experiment [3], in [4], in [5] and in [6] was “inactive” throughout. The Potency entry in experiment [7], in experiment [8], in [9] and in experiment [10] was “inactive” throughout.
For the molecule `COc1ccnc(CS(=O)c2nc3ccc(OC(F)F)cc3[nH]2)c1OC` (stereo not drawn), the Potency result in experiment [1], in [2], in experiment [3], in experiment [4], in experiment [5] and in experiment [6] was “inactive” throughout. The Potency entry in [7], in [9] and in experiment [10] was “inactive” in each case.
With `CCOC(=O)[C@@H](N)CCC(=O)N[C@@H](CSCc1ccccc1)C(=O)N[C@@H](C(=O)OCC)c1ccccc1`, the Potency entry in [1], in experiment [2], in experiment [3], in [4], in [5] and in experiment [6] was “inactive” in each case. Besides, the Potency entry in experiment [7], in [8], in [9] and in [10] was “inactive” throughout.
As for `COc1cc2nc(-c3cc(F)ccc3O)nc(N[C@@H]3CNC[C@@H]3C(C)(C)O)c2cc1OC`, the Potency in experiment [1] is 9.35 µM (active); in experiment [2] it was 30.4 µM (active); in [3], 16.6 µM (active); in experiment [4] it was 13200 nM (active); in experiment [5], 27.3 µM (active); in experiment [6], 18.7 µM (active). Besides, the Potency in experiment [8] is 33.2 µM (active). Besides, the Potency entry in experiment [10] is “inactive”.
For `CC(C)=CCCC(C)=CCCC(C)=CCCC(C)=CCCC(C)=CCCC(C)=CCCC(C)=CCCC(C)=CCCC(C)=CCO`, the Potency entry in experiment [1], in experiment [2], in experiment [3], in [4], in experiment [5] and in experiment [6] was “inactive” in each case. Further, the Potency entry in experiment [7], in experiment [8], in [9] and in [10] was “inactive” each time.
Turning to `O=C1Nc2ccc(I)cc2C1=Cc1cc(Br)c(O)c(Br)c1`, the Potency result in experiment [1], in experiment [2], in experiment [3], in [4], in [5] and in experiment [6] was “inactive” each time. The Potency entry in experiment [8], in [9] and in experiment [10] was “inactive” throughout.
Regarding `CC1(C)[C@H]2CC[C@]3(C)[C@@H](C(=O)C=C4[C@@H]5C[C@@](C)(C(=O)O)CC[C@]5(C)CC[C@]43C)[C@@]2(C)CC[C@@H]1O`, the Potency result in experiment [1], in experiment [2], in experiment [3], in experiment [4], in [5] and in [6] was “inactive” each time. For the same molecule, the Potency result in experiment [8], in [9] and in experiment [10] was “inactive” throughout.
Take `CCC(=C(c1ccc(O)cc1)c1ccc(OCCNC)cc1)c1ccccc1`: the Potency is 18.7 µM (active) in experiment [1]; 34.1 µM (active) in experiment [2]; 23.5 µM (active) in experiment [3]; 26400 nM (active) in experiment [4]; 27.3 µM (active) in experiment [5]; 21700 nM (active) in experiment [7]. Also, the Potency in experiment [8] is 33.2 µM (active); in [9], 23500 nM (active).
Consider `CSc1cccc(Nc2ncc3cc(-c4c(Cl)cccc4Cl)c(=O)n(C)c3n2)c1`, for which the Potency in experiment [1] was 0.118 µM (active); in experiment [3], 0.209 µM (active); in [4] it was 372 nM (active). The Potency result in experiment [2], in experiment [5] and in experiment [10] was “inactive” in each case.
On to `C[C@@H](O)[C@H]1C(=O)N2C(C(=O)OCOC(=O)C(C)(C)C)=C(SC3CN(C4=NCCS4)C3)[C@H](C)[C@H]12`, for which the Potency result in [1], in [2], in experiment [3], in [4], in experiment [5] and in experiment [6] was “inactive” each time. The Potency result in experiment [7], in [8], in experiment [9] and in experiment [10] was “inactive” throughout.
For the molecule `CO[C@H]1/C=C\O[C@@]2(C)Oc3c(C)c(O)c4c(O)c(c(C=NN5CCN(C6CCCC6)CC5)c(O)c4c3C2=O)NC(=O)C(C)=CC=C[C@H](C)[C@H](O)[C@@H](C)[C@@H](O)[C@@H](C)[C@H](OC(C)=O)[C@H]1C`, the Potency in experiment [1] was 0.0935 µM (active); in experiment [2], 0.0961 µM (active); in experiment [3], 0.0105 µM (active); in experiment [4] it was 1 nM (active); in experiment [5] it was 0.137 µM (active); in experiment [6], 0.118 µM (active). For the same molecule, the Potency in experiment [7] was 193 nM (active); in [8], 0.209 µM (active); in [9], 590 nM (active).
`CC(C)CN(C[C@@H](O)[C@H](Cc1ccccc1)NC(=O)O[C@H]1CO[C@H]2OCC[C@H]21)S(=O)(=O)c1ccc(N)cc1`: the Potency in experiment [1] is 20.9 µM (active); in [3] it was 18.7 µM (active); in experiment [4] it was 18700 nM (active); in [5] it was 3.85 µM (active); in [7] it was 12200 nM (active); in experiment [8], 14.8 µM (active). Besides, the Potency result in experiment [2] and in experiment [10] was “inactive” in each case.
As for `CN1N=C(N)c2cn([C@@H]3O[C@H](COP(=O)(O)O)[C@@H](O)[C@@H]3O)c3ncnc1c23`, the Potency in [1] was 2.09 µM (active); in [2], 21.5 µM (active); in experiment [3], 16.6 µM (active); in experiment [4], 166 nM (active); in [6], 9.35 µM (active); in experiment [7] it was 193 nM (active).
In the case of `O=C(NCCCCN1CCOCC1)c1cc2ccccc2o1`, the Potency entry in [1], in experiment [3], in [4], in experiment [5], in [6] and in experiment [7] was “inactive” in each case. Moreover, the Potency entry in experiment [8], in [9] and in [10] was “inactive” in each case. Further, the Potency in [2] is 30.4 µM (active).
On to `Cc1cn([C@@H]2C[C@@H](O)[C@H](CO)O2)c(=O)[nH]c1=O`, for which the Potency entry in experiment [1], in experiment [2], in experiment [3], in experiment [4], in [5] and in experiment [6] was “inactive” in each case. For the same molecule, the Potency entry in experiment [7], in experiment [8], in experiment [9] and in experiment [10] was “inactive” in each case.
Regarding `C[C@@H]1O[C@@H](O[C@H]2CC[C@@]3(C)[C@H](CC[C@@H]4[C@H]3C[C@@H](O)[C@]3(C)[C@@H](C5=CC(=O)OC5)CC[C@]43O)C2)C[C@H](O)[C@@H]1O[C@H]1C[C@H](O)[C@H](O[C@H]2C[C@H](O)[C@@H](O)[C@@H](C)O2)[C@H](C)O1` (stereo in doubt), the Potency in experiment [1] was 0.679 µM (active); in experiment [2], 0.555 µM (active); in experiment [3], 0.429 µM (active); in experiment [4], 241 nM (active); in experiment [5], 0.14 µM (active); in [7], 140 nM (active). Moreover, the Potency in experiment [8] is 0.121 µM (active); in experiment [9], 67.9 nM (active).
Turning to `CC=C1C2C=C(C)CC1(N)c1ccc(=O)[nH]c1C2` (stereo not drawn), the Potency result in [1], in experiment [2], in experiment [3], in experiment [4], in [5] and in experiment [8] was “inactive” in each case. In addition, the Potency result in [9] and in experiment [10] was “inactive” throughout.
